PP1 inh = PP1-alpha (human) inhibition in PP5 counter-screen. P62136. purified PP1alpha, OMFP fluorescence. inhibition, % at 6.7 µM. actives 0.9% (n = 320,000);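 active means inhibition above the mean inhibition of all tested compounds plus 3 SD, computed separately for each screening campaign, cut at about 15% in these data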
PP5 inh = blocks human protein phosphatase 5 activity. P53041. purified PP5c, OMFP substrate fluorescence. inhibition, % at 6.7 µM. actives 0.18% (n = 320,000). AID 1987;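 active means inhibition above the campaign's mean inhibition across all tested compounds plus 3 SD, cut at about 9.5% in these data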
Target sequence (P53041 whole entry, looked up): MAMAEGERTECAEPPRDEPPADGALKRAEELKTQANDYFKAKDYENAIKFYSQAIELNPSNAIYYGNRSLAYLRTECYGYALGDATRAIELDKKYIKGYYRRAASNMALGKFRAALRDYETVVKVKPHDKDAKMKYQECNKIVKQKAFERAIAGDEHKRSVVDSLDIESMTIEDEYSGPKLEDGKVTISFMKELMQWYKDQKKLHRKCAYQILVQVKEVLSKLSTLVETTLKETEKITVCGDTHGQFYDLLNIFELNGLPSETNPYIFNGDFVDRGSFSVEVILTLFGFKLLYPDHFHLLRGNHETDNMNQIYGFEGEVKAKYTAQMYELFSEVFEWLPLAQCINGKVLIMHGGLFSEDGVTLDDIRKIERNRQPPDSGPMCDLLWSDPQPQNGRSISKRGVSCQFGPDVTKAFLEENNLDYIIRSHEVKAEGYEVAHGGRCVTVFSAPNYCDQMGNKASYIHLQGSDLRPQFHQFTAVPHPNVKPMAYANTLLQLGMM
Beta cell apopt = beta cell apoptosis inhibition; actives 0.8% (n = 300,000); protection from apoptosis, % (concentration not given with the values); INS-1E cytokine-induced death, ATP luminescence, 48 h; percent of positive-control rescue, neutral wells zero; AID 435005;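 active means Every replicate reaches about 75%, or at least half do and their mean reaches it too, limit read from the data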;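 further: higher means more ATP so stronger rescue from cytokine killing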
CSC inhib = blocks cancer stem cells | inhibition, % at 7.5 µM | cancer stem cell-like cells viability, luminescence | actives 1.1% (n = 300,000) | AID 2717; in the data active means inhibition above about 75%; tested in HMLE shEcad cells
Calb FLC = C. albicans growth modulation with fluconazole; C. albicans CaCi-2 (fluconazole-resistant clinical isolate) + fluconazole, Alamar Blue growth, 48 h; growth inhibition, % (no concentration beside the values); actives 0.57% (n = 300,000);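 active means growth inhibition above about 58% in most replicates, limit read from the data, passing the limit was not always enough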;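 further: all wells also contain fluconazole at 8 µg/ml as a sub-toxic cotreatment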
Mdm2 MdmX PPI = inhibitors of human Mdm2/MdmX interaction; O15151+Q00987; SaOS-2 split-luciferase Mdm2/MdmX complementation, luminescence; inhibition, % at 8 µM; actives 3% (n = 330,000); AID 485346;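 active means inhibition of at least 50% at 8 µM in the primary screen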
Mdm2 MdmX conf = human Mdm2/MdmX binding inhibition, confirmed; shares compounds with Mdm2 MdmX PPI; luminescent assay; inhibition, % at 8 µM; actives 55% (n = 10,000); AID 489028; in the data active means inhibition above about 40%
Full FLuc ctr = counter-screen for Mdm2/MdmX inhibitors: full-length luciferase | AID 504607 | shares compounds with Mdm2 MdmX PPI | inhibition, % at 8 µM | SaOS-2 full-length luciferase counterscreen, luminescence | actives 77% (n = 6,200);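 active means mean inhibition at 8 µM reaching about 37%, which flags the compound as non-specific, limit read from the data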;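 further: p53-null SaOS-2 cells with luciferase driven by a doxycycline-inducible promoter; compound on cells about two nights before reading with doxycycline added after day one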
A number is an active result; . = inactive; ? = inconclusive; / = no result given. Sampled rows, rich in hits. Any-hit rate of the full collection: about 4.9%.

SMILES	PP1 inh	PP5 inh	Beta cell apopt	CSC inhib	Calb FLC	Mdm2 MdmX PPI	Mdm2 MdmX conf	others
Cc1ccc(NC(=O)c2cccs2)cc1[N+](=O)[O-]	.	.	.	.	.	.	/
CCCCNC(=O)c1ccccc1SCC(=O)NC1CCCCCCC1	.	.	.	/	/	.	/
COc1ccc(C(=O)Nc2ccc(N3CCCCCC3)cc2)cc1S(=O)(=O)N1CCOCC1	.	.	.	.	/	.	/
CCCCNC(=O)C(C)N(CCN(C)C)C(=O)CCCN1C(=O)NC(c2ccc([N+](=O)[O-])cc2)C(C(=O)OCc2ccccc2)=C1C (stereo not drawn)	/	/	/	/	/	68	.
C=CCOc1ccc(C(=O)/C=C2/C(=O)Nc3ccccc32)cc1	.	.	.	.	.	52	.
COc1ccc2[nH]c(C(=O)N/N=C/c3ccc(O)cc3O)cc2c1	/	/	121	100	.	71	83	Full FLuc ctr=.
COc1ccc(NC(=S)N(CCCN2CCCC2)Cc2cccn2Cc2ccc(Cl)cc2)cc1Cl	.	.	.	.	.	85	57	Full FLuc ctr=54
O=C(N/N=C/c1coc2ccc(Cl)cc2c1=O)c1ccncc1	/	/	.	.	.	60	44	Full FLuc ctr=63
Cn1nnnc1Sc1ncnc2scc(-c3ccsc3)c12	/	/	.	/	/	100	85	Full FLuc ctr=53
Nc1ccccc1SSc1ccccc1N	.	.	.	.	.	.	/
COc1cc(-c2nc3ccccn3c2NCc2ccccc2)ccc1SC1CCCCC1	.	.	.	.	.	67	.
O=C(NCCc1ccccc1)c1ccc2c(c1)OCCO2	.	.	.	.	.	84	85	Full FLuc ctr=.
COC(=O)[C@@]12CCCCN1[C@H](c1ccc(-c3cc(C(C)=O)cs3)cc1)[C@H]1C(=O)N(C)C(=O)[C@H]12	.	.	.	.	.	67	.
O=C(Nc1ccc(NC(=O)c2cccs2)cc1)c1ccccc1	.	.	.	.	.	.	/
COc1ccc(OCCn2c(NC(=O)c3ccco3)nc3ccccc32)cc1	.	.	.	.	.	57	.
COC(=O)c1ccc(Nc2cc(C)nc3ccccc23)cc1	.	.	.	.	.	100	65	Full FLuc ctr=52
Cc1cccc(NC(=O)c2nc[nH]c2C(=O)NCCCCCCNC(=O)c2[nH]cnc2C(=O)Nc2cccc(C)c2)c1	.	.	.	.	/	71	.
Clc1ccccc1-c1nnc2sc(CCc3ccccc3)nn12	.	.	.	.	.	.	/
CC(C)c1cccc(-c2ccc3c(c2)S(=O)(=O)c2cccc(C(=O)NCc4ccccc4)c2C3=O)c1	/	/	.	/	/	59	.
COc1cc(-c2ccc3oc(-c4cccc(C)c4)c(C#CC4(O)CCCCC4)c3c2)cc(OC)c1OC	/	/	.	81	/	56	.
Cc1cc(F)ccc1S(=O)(=O)Nc1ccccc1C(=O)Nc1ncn[nH]1	.	.	.	.	/	.	/
Cc1c(C(C)C)c(=O)n(-c2ccc(S(=O)(=O)NC3CCCCC3)cc2)n1C	.	.	.	.	.	.	/
CN(Cc1ccccc1)C(=O)c1[nH]cnc1C(=O)Nc1nccs1	.	.	.	.	/	.	/
COC(=O)[C@@]12CCCCN1[C@H](c1ccc(-c3ccc(Cl)c(Cl)c3)c(OC)c1)[C@H]1C(=O)N(C)C(=O)[C@H]12	/	/	.	/	/	65	42	Full FLuc ctr=44
O=C(/C=C/c1cccc([N+](=O)[O-])c1)Nn1c(-c2ccccc2F)nc2ccccc2c1=O	.	.	.	.	.	.	/
SMILES	PP1 inh	PP5 inh	Beta cell apopt	CSC inhib	Calb FLC	Mdm2 MdmX PPI	Mdm2 MdmX conf	others
COC(=O)c1ccccc1NC1=C/C(=N\S(=O)(=O)c2ccc(C(=O)O)cc2)c2ccccc2C1=O	.	.	110	/	.	90	68	Full FLuc ctr=.
O=C(Nc1ccc(SC(F)(F)F)cc1)c1ccccn1	.	.	.	.	.	.	/
COc1ccc(-c2c(C)nn3c(N4CCN(Cc5ccccc5)CC4)cc(C)nc23)cc1OC	.	.	.	.	.	50	.
CC(C)CSc1oc(-c2ccco2)nc1S(=O)(=O)c1ccccc1	.	.	.	.	.	.	/
COc1ccc(C(=O)C(C)OC(=O)CNC(=O)c2ccco2)cc1 (stereo not drawn)	/	/	.	.	/	.	/
O=C1c2ccccc2-c2onc3ccc(Oc4ccccc4)c1c23	.	.	/	/	.	96.3	63.3	Full FLuc ctr=50.5
CC1=NN(c2ccc([N+](=O)[O-])cc2)C(=O)/C1=C\N(C)C	.	.	.	.	.	.	/
Cc1cc(/C=N/n2c(COc3ccccc3)nc3ccccc3c2=O)c(O)c([N+](=O)[O-])c1	.	.	.	?	.	59	47	Full FLuc ctr=40
CN(C)CCCNc1nc2sc3c(c2c(=O)n1CCc1ccccc1)CCCCC3	.	.	.	.	.	70	.
CC(C)C[C@H]1C(=O)N2CCC[C@H]2[C@]2(O)O[C@](NC(=O)C3C=C4c5cccc6[nH]c(Br)c(c56)C[C@H]4N(C)C3)(C(C)C)C(=O)N12 (stereo partly drawn)	.	.	.	.	/	61	.
O=C(NCCC1CCCCN1S(=O)(=O)c1ccc(F)cc1)C(=O)NCc1ccncc1 (stereo not drawn)	.	.	/	.	.	.	/
CCOC(=O)c1nnn2c1nc(SCC(C)=O)c1ccccc12	.	.	.	.	.	.	/
CC(C)Cn1c(CCC(N)=O)nnc1SC(C)C(=O)Nc1ccc2c(c1)OCO2 (stereo not drawn)	.	.	.	.	/	.	/
O=C1NC(=S)N(C(=O)c2ccc(F)cc2)/C1=C/c1cccnc1	.	.	.	.	.	.	/
CN(C)c1ccc(C(C(=O)NC2CCCCC2)N(Cc2ccco2)C(=O)c2snc(C(N)=O)c2N)cc1 (stereo not drawn)	.	.	.	.	.	51	.	Full FLuc ctr=92
CC(C)C(=O)NCC(c1ccc2c(c1)OCO2)N1CCOCC1 (stereo not drawn)	.	.	.	.	.	.	/
CC(=O)N(CCC1(C(C)C)CCOC(C)(C)C1)C(C)c1cccs1 (stereo not drawn)	.	.	/	.	.	.	/
Cc1ccc(NC2CCCN(C(=O)CCN3CCOCC3)C2)cc1C (stereo not drawn)	.	.	.	.	.	.	/
COc1ccc(CCn2c(C)cc(C(=O)CSc3nnnn3-c3ccccc3)c2C)cc1	.	.	.	.	.	.	/
O=C(CSc1nnnn1-c1cccnc1)Nc1cccc(Cl)c1	.	.	.	.	.	.	/

From PubChem
